# Screening results: PubChem BioAssay, National Center for Advancing Translational Sciences (NCATS)
# Shown are actives, neighbours in structure and some others; about 7.9% of the full set was active somewhere.
# SW480 rereplic = inducers of DNA re-replication in SW480 colon cancer cells; Potency, µM (series often up to 46.1 µM), most hits filed as activators; 1.8% of 340,000 active; SW480 DNA re-replication, Hoechst DNA content imaging, 48 h; also: nearly all actives have a fitted effect of over 55% in size
#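 Cells (250 per well) received 23 nL compound or DMSO by pin tool and were kept 48 hr at 37 C, 5% CO2. Nuclei were then stained with Hoechst for 40 min and scanned for DNA content.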
# HT1080 IDH1KD tx = HT-1080 IDH1 knockdown cell toxicity (counter line); HT-1080 IDH1 knockdown viability, ATP luminescence, 48 h; Potency, µM (highest dose often 46.1 µM), hits mostly cytotoxic; 2% of 360,000 active
#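 Viability of IDH1-knockdown HT-1080 fibrosarcoma cells was assessed by CellTiter-Glo after 48 h at 37 °C with titrated compound; concentration-effect curves were classified by fit quality and response size.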
# HT1080NT lethal = kills 2HG-producing HT-1080-NT fibrosarcoma cells; Potency, µM (doses to about 46.1 µM), hits mostly cytotoxic; 1.6% of 360,000 active; AID 686970; HT-1080-NT fibrosarcoma viability, CellTiter-Glo ATP luminescence, 48 h;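 also: NT is the 2HG producing partner of a matched IDH1 knockdown line; nearly all actives have a fitted effect of over 55% in size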
#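 HT-1080-NT fibrosarcoma cells (2HG-overproducing), 750 cells/well in RPMI with 5% FBS, dosed after 2 h and incubated 48 h at 37C. CellTiter-Glo luminescence normalized to DMSO and no-cell wells; concentration-response curves fitted and classed.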
# KB-3-1 tox = kills parental KB-3-1 adenocarcinoma cells; KB-3-1 viability, CellTiter-Glo ATP luminescence, 72 h; Potency, µM (top dose mostly 46.1 µM), usual class: cytotoxic; 1.4% of 400,000 active; also: nearly all actives have a fitted effect of over 60% in size
#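 KB-3-1 cells, DMEM (no phenol red) + 10% FBS; compound by pin transfer, 72 h, 37 °C. Readout: CellTiter-Glo luminescence after 10 min. Data normalized, curve-fitted.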
# MCF10A rereplic = inducers of DNA re-replication in MCF 10A breast cells; MCF 10A DNA re-replication, Hoechst nuclear intensity, 48 h; Potency, µM (titrated, usually from 46.1 µM), usual class: activators; 2.9% of 350,000 active; also: nearly all actives have a fitted effect of over 50% in size
# KB-V1 cytotox = KB-V1 MDR subline cytotoxicity | KB-V1 MDR cells viability, CellTiter-Glo, 72 h | Potency, µM (series often up to 46.1 µM), actives largely listed as cytotoxic | 3.4% of 400,000 active | AID 1347076; also: nearly all actives have a fitted effect of over 60% in size
#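 Following 72 h at 37 degrees C with compound, KB-V1 cell viability was read by CellTiter-Glo luminescence, medium being phenol-red-free DMEM plus 10% FBS; concentration-response parameters came from normalized, curve-fitted qHTS data.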
# A number is an active result; – = inactive; ? = inconclusive; · = no result shown. Calls follow the shape of the dose curve; as a rule, active = well fitted curve in the direction sought with a large enough effect; inconclusive = small, poorly fitted or top-dose-only effect, or another doubt; inactive = no such curve, though single readings can be large; an effect the other way counts as inactive or inconclusive.
SMILES,SW480 rereplic,HT1080 IDH1KD tx,HT1080NT lethal,KB-3-1 tox,MCF10A rereplic,KB-V1 cytotox
CC(C)c1nc(N2CCN(C(=O)c3ccco3)CC2)c(C#N)c2c1COC(C)(C)C2,–,?,?,?,?,18µM
O=C(C(=O)N(Cc1ccccc1)Cc1ccccc1)c1c(-c2ccccc2)[nH]c2ccccc12,18µM,?,?,–,–,–
O=C(Nc1ccc2ccccc2c1)Nc1nnc(Br)s1,·,·,·,?,·,–
O=C(Cc1coc2cc(O)ccc12)NNC(=O)c1cccs1,–,–,–,–,?,?
Cc1ccc2c(/C=C/c3ccc(N(C)C)cc3)ccnc2c1C,·,·,·,–,·,?
COc1ccc(CC(=O)c2ccc(OC)c(OC)c2C)cc1OC,?,–,?,6.51µM,–,2.31µM
COc1ccc(CNC(=O)N2CCN(c3ccccc3)CC2)cc1,–,–,–,–,–,–
CCOC(=O)C1(C)CCCN(C(=O)c2ccc(C#N)cc2)C1 (stereo not given),·,–,–,–,·,–
Brc1ccccc1CN1CCN(Cc2c[nH]c3ccccc23)CC1,–,23µM,7.3µM,?,?,?
O=C1c2ccccc2-c2onc3ccc(Oc4ccccc4)c1c23,–,4.1µM,–,?,?,23µM
CC(=O)Oc1ccc(C(=O)Nc2ccc(C3(C#N)CCCC3)cc2)cc1,–,?,–,–,–,?
CCOC1=C2CN(S(=O)(=O)c3ccc(C)cc3)[C@H](c3ccccc3)C[C@@H]2N(S(=O)(=O)c2ccccc2C)[C@H](c2ccccc2)C1,·,–,–,–,·,–
CCN(CC)S(=O)(=O)c1ccc(C(=O)NC2CC(=O)N(c3ccc(OC)c(OC)c3)C2)cc1 (stereo not given),·,·,·,–,·,?
CC(=O)N(C1=C(Cl)C(=O)c2ccccc2C1=O)C1CCCCC1,?,2.91µM,4.11µM,?,?,?
COc1ccc(-c2nnc(SCC(=O)NC3CCCCC3)nc2-c2ccc(OC)cc2)cc1,·,·,·,–,·,–
Cc1cccc(N2CCN(C(=O)Cn3nc(C)c4sc5ccccc5c4c3=O)CC2)c1C,·,·,·,–,·,–
N#Cc1c(N)oc(-c2ccc3c(c2)OCO3)c1-c1ccc2c(c1)OCO2,–,–,–,–,–,16µM
COC(=O)C1=C(C)N(c2cccc(OC)c2)C(=O)/C1=C\c1ccco1,–,–,–,–,–,–
Cc1ccc(C)c(NC(=O)c2ccccc2O)c1,?,?,?,?,?,–
COc1ccc(C(=O)Nc2ccc(C(=O)Nc3nccs3)cc2)cc1[N+](=O)[O-],10µM,–,–,?,–,–
Cc1ccc(/C=N/NC(=O)CN2CCN(S(=O)(=O)c3ccc(Br)cc3)CC2)s1,–,–,–,–,–,?
CCCS(=O)(=O)NC(=O)C1(C)CCN(C(=O)c2ccc(F)c(Cl)c2)C1 (stereo not given),·,–,?,–,·,–
COc1ccc(-c2ccc(C(c3c(C)[nH][nH]c3=O)c3c(C)[nH][nH]c3=O)o2)c([N+](=O)[O-])c1,?,26µM,8.2µM,?,21µM,?
Cc1cccc(NC(=O)CCCN2C(=S)NC(C)(C)CC2C)c1C (stereo not given),–,–,–,–,–,–
Cc1cc(NC(=O)c2ccccc2C)n(-c2cccc(F)c2)n1,–,–,–,–,–,–
SMILES,SW480 rereplic,HT1080 IDH1KD tx,HT1080NT lethal,KB-3-1 tox,MCF10A rereplic,KB-V1 cytotox
COc1ccc(S(=O)(=O)N(CCc2ccccc2)CC(=O)NCc2ccccc2)cc1,·,·,·,–,·,–
CCC(=O)N1CCc2cc(S(=O)(=O)CCC(=O)N(C)c3ccc(OC)cc3)ccc21,?,–,–,–,–,–
c1ccc(COn2nnc3ccccc32)c(COn2nnc3ccccc32)c1,–,–,–,–,?,16.4µM
COCCCNC(=O)C1=CCN(S(=O)(=O)c2ccc(OC)cc2)CC1,–,–,–,–,–,–
Cc1ccc(C)c(NC(=S)NNC(=O)c2sccc2C)c1,–,?,8.9µM,–,–,?
Cc1nn(-c2nc3ccccc3[nH]2)c(=O)c2ccccc12,–,1.46µM,1.46µM,1.3µM,–,5.8µM
Cc1oc(-c2cccc(Cl)c2)nc1CN1CCCC(C(=O)NCCCN2CCOCC2)C1 (stereo not given),–,–,–,–,?,13µM
Cc1ccc(C)c(NC(=O)Cn2nnc(C(=O)NCc3cccs3)c2N)c1,–,23µM,?,–,?,–
O=C(Nc1ccc(OC(F)F)cc1)c1nc(S(=O)(=O)Cc2ccccc2F)ncc1Cl,·,·,·,?,·,–
O=C(Nc1ccc(S(=O)(=O)N2CCOCC2)cc1)c1ccco1,–,–,–,–,–,–
Cc1cc(-n2c(C)cc(C(=O)CSc3nnc4sc5ccccc5n34)c2C)no1,–,–,–,–,–,?
Cc1ccc(-c2nc(C)c(CCNC(=O)c3cccs3)s2)cc1,·,·,·,–,·,?
CC(C)(C)c1ccc(C(=O)OCC(=O)N2CCC(c3ccccc3)=N2)cc1,?,–,–,–,–,–
Cc1ccc(-c2csc(NC(=O)CN3CC(C)OC(C)C3)n2)cc1 (stereo not given),?,?,?,23µM,18µM,?
Cn1c(C(=O)N2CCN(c3ccc(F)cc3)CC2)cc2ccccc21,–,–,–,–,–,–
CC(C)(C)c1ccc(/C=C2/SC(N3CCCC3)=NC2=O)cc1,–,18µM,16µM,–,–,?
CCOC(=O)c1c(NC(=O)CSc2nc3c(c(=O)n(C)c(=O)n3C)n2CC)sc(C)c1C,–,–,–,–,–,9.2µM
O=C(/C=C/c1cn(-c2ccccc2)nc1-c1ccccc1)Nc1ccc(C(=O)O)cc1,?,23µM,?,–,?,–
CCN1CCN(S(=O)(=O)c2ccc(S(=O)(=O)N(CC)Cc3ccccc3)cc2)CC1,11.6µM,–,–,–,1.84µM,?
CCCCN(C/C=C/c1ccccc1OC)Cc1ccccc1,–,–,–,–,–,–
O=C(Oc1cccc2cccnc12)c1ccc2c(c1)OCCO2,10.3µM,?,23.1µM,–,3.26µM,?
O=C(NCC1CCCO1)C1c2ccccc2C(=O)N1C1CCCCCCC1 (stereo not given),–,–,–,–,–,7.31µM
CC(=O)N=c1c(C#N)cc2c(=O)n3ccccc3nc2n1CCCOC(C)C,16µM,–,–,–,?,–
COCCCNC(=O)c1cc2cc(Br)ccc2oc1=O,–,–,?,–,–,–
CC(=O)c1c(C)oc2ccc(NS(=O)(=O)c3ccc(C(C)C)cc3)cc12,·,·,·,21µM,·,?
CCN1CCN(c2oc(/C=C/c3ccccc3)nc2C#N)CC1,?,–,–,–,23µM,–
Cc1ccc(NS(=O)(=O)c2ccc3c(c2)CCC(=O)N3)cc1F,·,·,·,–,·,?
